Inconclusive results are not listed. The source made the active and inactive calls. The call rests on the fitted dose curve; in most records, active means well fitted curve in the direction sought with a large enough effect; inconclusive means small, poorly fitted or top-dose-only effect, or another doubt; inactive means no such curve, though single readings can be large; an effect the other way counts as inactive or inconclusive.

A short description of test [1]: qHTS for Inhibitors of Plasmodium falciparum (DD2) proliferation (AID 504314). A digest of the protocol: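 Erythrocytes infected with P. falciparum Dd2 (0.3% parasitemia, 2.5% hematocrit) exposed to compound 72 h at 37C, 5% CO2. Parasite DNA quantified by SYBR Green fluorescence after saponin/Triton lysis overnight; normalized to 0.29 uM artemisinin and DMSO.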
For orientation: qHTS replaces the single test concentration by a dilution series.

A short description of test [2]: qHTS for Inhibitors of Plasmodium falciparum (GB4) proliferation (AID 504315). Further: nearly all actives have a fitted effect of over 50% in size. The method in brief:
(§1)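 Erythrocytes infected with P. falciparum line (0.3% parasitemia, 2.5% hematocrit final) incubated with compounds 72 h at 37 °C, 5% CO2; SYBR Green lysis buffer added, fluorescence read next day. Normalized to 0.29 uM artemisinin and DMSO.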

Test [3] in a line: qHTS for Inhibitors of Plasmodium falciparum (7G8) proliferation (AID 504316). Further: nearly all actives have a fitted effect of over 65% in size. A digest of the protocol:
as §1

Test [4] can be described thus: qHTS for Inhibitors of Plasmodium falciparum (HB3) proliferation (AID 504318). Further: nearly all actives have a fitted effect of over 60% in size. The method in brief:
as §1

Test [5] is described as follows: qHTS for Inhibitors of Plasmodium falciparum (CP250) proliferation (AID 504320). A digest of the protocol: as §1
Potency means the concentration at half of the fitted maximal effect.

`CCCCC1=CC2=CC(=O)C(C)(OC(=O)CC)C(=O)C2=CN1Cc1ccco1` (stereo not drawn): the Potency entry in test [1], in test [2], in test [3], in test [4] and in test [5] was “inactive” each time.
Consider `C[C@H]1Cc2c(-c3ccccc3)nc3c(c2CO1)CN(C(=O)c1ccco1)CC3`, for which the Potency entry in test [1], in test [2], in test [3], in test [4] and in test [5] was “inactive” each time.
Consider `COC(=O)CCC(=O)OC1(C)C(=O)C2=CN(CCN3CCOCC3)C(c3ccc(OC)cc3)=CC2=C(Br)C1=O` (stereo not drawn), for which the Potency entry in test [1], in test [2], in test [3], in test [4] and in test [5] was “inactive” in each case.
On to `COC(=O)CCCC1=CC2=CC(=O)C(C)(OC(=O)c3cccs3)C(=O)C2=CN1c1cccc(C#N)c1` (stereo not drawn), for which the Potency entry in test [1], in test [2], in test [3], in test [4] and in test [5] was “inactive” each time.
For the molecule `COC(=O)N[C@@H](c1cccc(C)c1)[C@]1(C(C)=O)CCCC1=O`, the Potency entry in test [1], in test [2], in test [3], in test [4] and in test [5] was “inactive” in each case.
As for `COCCN1C=C2C(=O)C(C)(OC(=O)CCC(=O)OC)C(=O)C(Br)=C2C=C1c1ccc(OC)cc1` (stereo not drawn), the Potency result in test [1], in test [2], in test [3], in test [4] and in test [5] was “inactive” throughout.
`CC(=O)C1=C(C)N(Cc2ccccc2)C(=O)N[C@H]1c1cccc(F)c1`: the Potency entry in test [1], in test [2], in test [3], in test [4] and in test [5] was “inactive” each time.
As for `CCN1C(=O)N[C@@H](c2cccc(C(F)(F)F)c2)C(C(C)=O)=C1C`, the Potency entry in test [1], in test [2], in test [3], in test [4] and in test [5] was “inactive” each time.
`COC(=O)C1=C(C(=O)OC)[C@@H]2N(C)c3ccc(OC)cc3[C@@]23C[C@@H](C(=O)OC)N(C(=O)c2ccc(Br)cc2)C3=N1`: the Potency entry in test [1], in test [2], in test [3], in test [4] and in test [5] was “inactive” each time.
Take `CCCCC1=CC2=CC(=O)C(C)(OC(=O)CC)C(=O)C2=CN1CCCOC(C)C` (stereo not drawn): the Potency result in test [1], in test [2], in test [3], in test [4] and in test [5] was “inactive” in each case.
For `COCCN1C(=O)N[C@@H](c2ccco2)C(C(=O)OC)=C1C`, the Potency result in test [1], in test [2], in test [3], in test [4] and in test [5] was “inactive” each time.
Regarding `FC(F)(F)c1cc(NC(=S)NC23CC4CC(CC(C4)C2)C3)cc(C(F)(F)F)c1`, the Potency in test [1] was 753 nM (active); in test [2], 1070 nM (active); in test [3] it was 601 nM (active); in test [4], 478 nM (active); in test [5] it was 849 nM (active).
Consider `COC(=O)C1=C(C(=O)OC)[C@@H]2N(C)c3ccccc3[C@@]23C[C@@H](C(=O)OC)N(S(=O)(=O)c2ccc(C#N)cc2)C3=N1`, for which the Potency entry in test [1], in test [2], in test [3], in test [4] and in test [5] was “inactive” in each case.
For `CCOC(=O)C=CCCCC=CC(=O)c1ccccc1`, the Potency entry in test [1], in test [2], in test [3], in test [4] and in test [5] was “inactive” in each case.
Turning to `CCN1C(=O)N[C@@H](CCc2ccccc2)C(C(=O)OC)=C1C`, the Potency entry in test [1], in test [2], in test [3], in test [4] and in test [5] was “inactive” throughout.
As to `COC(=O)C1=C(C(=O)OC)[C@@H]2N(C)c3ccccc3[C@@]23C[C@@H](C(=O)OC)N(S(=O)(=O)c2ccc(C)cc2)C3=N1`, the Potency entry in test [1], in test [2], in test [3], in test [4] and in test [5] was “inactive” throughout.
Consider `CCCCc1nc2c(c3c1C[C@H](C)OC3)CN(C(=O)N[C@@H](C)c1ccccc1)CC2`, for which the Potency entry in test [1], in test [2], in test [3], in test [4] and in test [5] was “inactive” throughout.
As to `COC(=O)C1=C(C(=O)OC)[C@@H]2N(C)c3ccc(OC)cc3[C@@]23C[C@@H](C(=O)OC)N(C(=O)C2CCC2)C3=N1`, the Potency result in test [1], in test [2], in test [3], in test [4] and in test [5] was “inactive” throughout.
As to `COC(=O)CCCC1=CC2=CC(=O)C(C)(OC(=O)c3cccs3)C(=O)C2=CN1c1ccccc1` (stereo not drawn), the Potency result in test [1], in test [2], in test [3], in test [4] and in test [5] was “inactive” each time.
For `CC(C)CON=C1C[C@@H](O)[C@@H](O)[C@@H]2[C@H]3C(=O)N(c4cccc(Oc5ccccc5)c4)C(=O)[C@@H]3CC[C@H]12`, the Potency result in test [1], in test [2], in test [4] and in test [5] was “inactive” throughout.
For the molecule `CCN1C(=O)NC(c2ccc(Br)cc2)C(C(=O)OC)=C1C` (stereo not drawn), the Potency entry in test [1], in test [2], in test [3], in test [4] and in test [5] was “inactive” in each case.
Take `COCC(=O)N1CCc2nc(-c3ccc(OC)cc3C)c3c(c2C1)CO[C@@H](c1ccccc1)C3`: the Potency entry in test [1], in test [2], in test [3], in test [4] and in test [5] was “inactive” each time.
`COC(=O)C1=C(C(=O)OC)[C@@H]2N(C)c3ccccc3[C@@]23C[C@@H](C(=O)OC)N(C(C)=O)C3=N1`: the Potency result in test [1], in test [2], in test [3], in test [4] and in test [5] was “inactive” throughout.
In the case of `CCCCC1=CC2=C(c3ccco3)C(=O)C(C)(OC(=O)c3ccc(OC)cc3)C(=O)C2=CN1CCCCO` (stereo not drawn), the Potency result in test [1], in test [2], in test [3], in test [4] and in test [5] was “inactive” in each case.
Consider `COC/C=C/C1=CC2=CC(=O)C(C)(OC(=O)c3cnc4ccccc4n3)C(=O)C2=CN1Cc1ccc(OC)cc1` (stereo not drawn), for which the Potency result in test [1], in test [2], in test [3], in test [4] and in test [5] was “inactive” throughout.
Take `COC(=O)C1=C(C(=O)OC)[C@@H]2N(C)c3ccc(OC)cc3[C@@]23C[C@@H](C(=O)OC)N=C3N1`: the Potency result in test [1], in test [2], in test [3], in test [4] and in test [5] was “inactive” each time.
On to `CC1(OC(=O)c2cnc3ccccc3n2)C(=O)C=C2C=C3CCCN3C=C2C1=O` (stereo not drawn), for which the Potency entry in test [1], in test [2], in test [3], in test [4] and in test [5] was “inactive” throughout.
As to `CCN1C(=O)N[C@@H](c2cccc(C(F)(F)F)c2)[C@H](C(=O)OC)[C@H]1C`, the Potency entry in test [1], in test [2], in test [3], in test [4] and in test [5] was “inactive” throughout.
Regarding `COC/C=C/C1=CC2=CC(=O)C(C)(OC(=O)c3cnc4ccccc4n3)C(=O)C2=CN1CCc1ccccn1` (stereo not drawn), the Potency result in test [1], in test [2], in test [3], in test [4] and in test [5] was “inactive” throughout.
Take `CCCCc1nc2c(c3c1C[C@H](C)OC3)CN(C(=O)COC)CC2`: the Potency entry in test [1], in test [2], in test [3], in test [4] and in test [5] was “inactive” in each case.
Consider `CCOC(=O)CN1C(=O)N[C@@H](c2cccc(F)c2)C(C(=O)OC)=C1C`, for which the Potency result in test [1], in test [2], in test [3], in test [4] and in test [5] was “inactive” in each case.
Regarding `C=CCN1c2ccccc2[C@]23C[C@@H](C(=O)OC)N(C(=O)CC(C)C)C2=NC(C(=O)OC)=C(C(=O)OC)[C@H]13`, the Potency result in test [1], in test [2], in test [3], in test [4] and in test [5] was “inactive” each time.
For `COC(=O)CCCC1=CC2=C(c3ccccc3)C(=O)C(C)(OC(=O)C3CCCC3)C(=O)C2=CN1CCc1ccccn1` (stereo not drawn), the Potency result in test [1], in test [2], in test [3], in test [4] and in test [5] was “inactive” each time.
`CCN1C(=O)N[C@@H](c2cccc(C(F)(F)F)c2)[C@@H](C(=O)OC)[C@H]1C`: the Potency result in test [1], in test [2], in test [3], in test [4] and in test [5] was “inactive” throughout.
Take `CCCCC1=CC2=CC(=O)C(C)(OC(=O)CC)C(=O)C2=CN1C(CO)CO` (stereo not drawn): the Potency result in test [1], in test [2], in test [4] and in test [5] was “inactive” throughout.
For `COc1ccc(N2C=C3C(=O)C(C)(OC(=O)CCc4ccccc4)C(=O)C=C3C=C2c2ccc(C#N)cc2)cc1` (stereo not drawn), the Potency result in test [1], in test [2], in test [4] and in test [5] was “inactive” in each case.
Take `CC1(OC(=O)CCc2ccccc2)C(=O)C=C2C=C(c3ccc(C#N)cc3)N(C3CCCCC3)C=C2C1=O` (stereo not drawn): the Potency result in test [1], in test [2], in test [3], in test [4] and in test [5] was “inactive” each time.
On to `CCCCC1=CC2=CC(=O)C(C)(OC(=O)CC)C(=O)C2=CN1Cc1ccc(OC)cc1` (stereo not drawn), for which the Potency result in test [1], in test [2], in test [4] and in test [5] was “inactive” each time.
Take `COC(=O)[C@H](Cc1ccccc1)NC(=O)O[C@@H]1C(=O)c2cc(OC)ccc2O[C@H]1c1cccc(OC)c1`: the Potency result in test [1], in test [2], in test [3], in test [4] and in test [5] was “inactive” throughout.
As to `COc1ccc(NC(=O)N2CCc3nc(COc4ccccc4)c4c(c3C2)CO[C@@H](C)C4)cc1`, the Potency result in test [1], in test [2], in test [4] and in test [5] was “inactive” throughout.
Consider `C=CC1=C2C=C(C3CC3)N(CCCN(CC)CC)C=C2C(=O)C(C)(OC(=O)c2ccco2)C1=O` (stereo not drawn), for which the Potency result in test [1], in test [2], in test [3], in test [4] and in test [5] was “inactive” throughout.
As for `CCCCC1=CC2=CC(=O)C(C)(OC(=O)CC)C(=O)C2=CN1C1CCCCC1` (stereo not drawn), the Potency entry in test [1], in test [2], in test [3], in test [4] and in test [5] was “inactive” in each case.
Consider `COC/C=C/C1=CC2=CC(=O)C(C)(OC(=O)c3cnc4ccccc4n3)C(=O)C2=CN1c1ccc(CO)cc1` (stereo not drawn), for which the Potency entry in test [1], in test [2], in test [3], in test [4] and in test [5] was “inactive” each time.
Consider `COC(=O)[C@@H]1[C@H](CCc2ccccc2)NC(=O)N(Cc2ccccc2)[C@@H]1C`, for which the Potency result in test [1], in test [2], in test [4] and in test [5] was “inactive” each time.
Regarding `COC(=O)C1=C(C(=O)OC)[C@@H]2N(C)c3ccccc3[C@@]23C[C@@H](CO)N=C3N1`, the Potency result in test [1], in test [2], in test [4] and in test [5] was “inactive” in each case.
On to `COCCN1C(=O)N[C@@H](c2cccs2)C(C(C)=O)=C1C`, for which the Potency entry in test [1], in test [2], in test [3], in test [4] and in test [5] was “inactive” each time.
Consider `C=CC[C@]1(C(=O)OC)C=C[C@H](C)[C@@H](c2ccccc2)N1C(=O)C(F)(F)F`, for which the Potency entry in test [1], in test [2], in test [3], in test [4] and in test [5] was “inactive” throughout.
For `CCCCC1=CC2=C(c3ccco3)C(=O)C(C)(OC(=O)c3ccc(OC)cc3)C(=O)C2=CN1C1CC1` (stereo not drawn), the Potency result in test [1], in test [2], in test [3], in test [4] and in test [5] was “inactive” throughout.
Take `COC(=O)C1=C(C)N(Cc2ccccc2)C(=S)NC1c1cccc(F)c1` (stereo not drawn): the Potency entry in test [1], in test [2], in test [3], in test [4] and in test [5] was “inactive” each time.
In the case of `COC(=O)[C@@H]1[C@H](CCc2ccccc2)NC(=O)N(Cc2ccccc2)[C@H]1C`, the Potency entry in test [1], in test [2], in test [3], in test [4] and in test [5] was “inactive” throughout.

For the origin of these results see PubChem BioAssay (NCATS).
